A collection of fitness landscapes (doi:10.1016/j.celrep.2020.107928)
Whole data set: some 81,000 sequences, median “one-hybrid fitness for binding NBS DNA” near -0.1, cut for the highest 2% near 0.36. What follows is part of a selection rich in the highest values, with near analogues and random picks from the rest.

B1: Caulobacter ParB omega fusion; a variant is named by its letters at X, in order, B8GW30 (parent)
chain: MESVVVGEPGMSEGRRGLGRGLSALLGEVDAAPAQAPGEQLGGSREAPIEILQRNPDQPRRTFREEDLEDLSNSIREKGVLQPILVRPSPDTAGEYQIVAGERAWRAAQRAGLKTVPIMVRELDDLAVLEIGIIENVQRADLNVLEEALSYKVLMEKFERTQENIAQTIGKSXSHVANXMRLLXLPDEVQSYLVSGELTAXHARAIAAAADPVALAKQIIEGGLSVRETEALARKAPNLSAGKSKGGRPPRVKDTDTQALESDLSSVLGLDVSIDHRGSTGTLTITYATLEQLDDLCNRLTRGI

Variants of: B1
Test: one-hybrid fitness for binding NBS DNA (the Noc-binding site; scaled: cognate 1, non-cognate 0); higher = stronger binding
Conditions: with NBS DNA site
Outline: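 Pre- and post-selection plasmids were Illumina-sequenced, three replicate libraries were pooled, and any variant with under 10 reads was removed. The libraries were Caulobacter ParB with four specificity codons randomised, selected in E. coli USO through a HIS3 reporter whose site is 19 bp from the promoter. Cells grew 48 hours at 37°C on M9 without histidine, with 0.1 mM IPTG and 5 mM 3-AT. Fitness is the log change in variant-to-wild-type read ratio, rescaled against cognate and non-cognate.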

Variant | one-hybrid fitness for binding NBS DNA
QFSY | ≤ 0.2
LCCW | ≤ 0.2
SFAL | ≤ 0.2
PWTQ | ≤ 0.2
SYNN | ≤ 0.2
PQEL | ≤ 0.2
MDPA | ≤ 0.2
QCMN | ≤ 0.2
FPNL | ≤ 0.2
PFHL | ≤ 0.2
LLMP | ≤ 0.2
FGTY | ≤ 0.2
RTKP | ≤ 0.2
RTKS | 0.622
RTKN | 0.3
ANHS | ≤ 0.2
KTRT | 0.44
KTFT | ≤ 0.2
KTKT | 0.396
KTVT | ≤ 0.2
KTYT | ≤ 0.2
KTDT | ≤ 0.2
HMYT | ≤ 0.2
SGID | ≤ 0.2
QDWR | ≤ 0.2

Variant | one-hybrid fitness for binding NBS DNA
DLYM | ≤ 0.2
MQVF | ≤ 0.2
PLIS | ≤ 0.2
QIKY | 0.364
QIKD | ≤ 0.2
QHKY | 0.529
QSKY | 0.517
QIKP | ≤ 0.2
QGKY | ≤ 0.2
QHQY | ≤ 0.2
QCKY | 0.59
QSVY | ≤ 0.2
QHVY | ≤ 0.2
QCVY | ≤ 0.2
QPKY | ≤ 0.2
GTNT | ≤ 0.2
RTRV | 0.288
PYEG | ≤ 0.2
AMAG | ≤ 0.2
PRCC | ≤ 0.2
MKRL | ≤ 0.2
GLHC | ≤ 0.2
WTLT | ≤ 0.2
YTVE | ≤ 0.2
QTIY | ≤ 0.2

Variant | one-hybrid fitness for binding NBS DNA
QTVY | ≤ 0.2
QAKY | 0.531
QTKY | 0.658
QMKY | 0.516
QMPY | ≤ 0.2
QAVY | ≤ 0.2
QKKY | 0.498
QMVY | ≤ 0.2
QKNY | 0.26
QANY | ≤ 0.2
QKVY | ≤ 0.2
VVSE | ≤ 0.2
LAWC | ≤ 0.2
RNCT | ≤ 0.2
SKAC | ≤ 0.2
MVPR | ≤ 0.2
EELK | ≤ 0.2
TSEY | ≤ 0.2
HMMA | ≤ 0.2
CPSC | ≤ 0.2
TSCN | ≤ 0.2
GRQR | ≤ 0.2
QLKY | 0.46
QLHY | ≤ 0.2
QLVY | ≤ 0.2

Variant | one-hybrid fitness for binding NBS DNA
KCDL | ≤ 0.2
SRHH | ≤ 0.2
QQQA | 0.357
QQSA | 0.37
QQAA | 0.347
QQKA | 0.628
QQDA | 0.25
QQNA | 0.421
QQHA | 0.384
QQPA | ≤ 0.2
QQLA | 0.294
QQVA | 0.271
QQIA | ≤ 0.2
PRNE | ≤ 0.2
MSCY | ≤ 0.2
IKIS | ≤ 0.2
QDWF | ≤ 0.2
TRTG | ≤ 0.2
QQYA | 0.303
QQFA | 0.201
QQCA | 0.291
QQGA | 0.388
QQRA | 0.606
QQWA | 0.212
RPVR | 0.204

Variant | one-hybrid fitness for binding NBS DNA
RCVR | 0.349
RKVR | 0.478
RKKM | 0.269
RKKR | 0.768
RKKF | ≤ 0.2
TEPD | ≤ 0.2
QDCL | ≤ 0.2
PCKR | 0.205
TRKP | ≤ 0.2
HRYR | ≤ 0.2
YCKR | ≤ 0.2
TRVS | ≤ 0.2
PRKR | 0.4
HRKR | 0.395
YRKR | 0.377
PRVR | ≤ 0.2
HRVR | ≤ 0.2
TRKS | 0.437
YRVR | ≤ 0.2
GNLD | ≤ 0.2
ICLR | ≤ 0.2
DVLD | ≤ 0.2
AEAG | ≤ 0.2
IGGG | ≤ 0.2
AHLT | ≤ 0.2

Variant | one-hybrid fitness for binding NBS DNA
TRKR | 0.799
ARYR | ≤ 0.2
ARVR | ≤ 0.2
TRKN | 0.212
ARKR | 0.364
TRVR | 0.215
KFSD | ≤ 0.2
ETGL | ≤ 0.2
QTPN | ≤ 0.2
QTIR | 0.499
QSPR | 0.27
QTIN | ≤ 0.2
QTID | ≤ 0.2
QTPD | ≤ 0.2
QCPR | 0.37
QTPR | 0.42
QPPR | ≤ 0.2
FWRC | ≤ 0.2
SYKP | ≤ 0.2
HILC | ≤ 0.2
CLQI | ≤ 0.2
NVRS | ≤ 0.2
IVEG | ≤ 0.2
QRQG | 0.366
QRGG | 0.367

Variant | one-hybrid fitness for binding NBS DNA
QPGG | ≤ 0.2
QCRG | 0.451
QSRG | 0.319
QRFG | 0.249
QSQG | ≤ 0.2
QCAG | ≤ 0.2
QRAG | 0.37
QPRG | ≤ 0.2
QCGG | ≤ 0.2
QCQG | ≤ 0.2
PYIE | ≤ 0.2
ACCM | ≤ 0.2
VPMR | ≤ 0.2
STTV | ≤ 0.2
THKV | ≤ 0.2
IMSF | ≤ 0.2
GCVM | ≤ 0.2
QMYG | ≤ 0.2
QRIG | ≤ 0.2
QTYG | ≤ 0.2
QTDG | ≤ 0.2
QMDG | ≤ 0.2
QRYG | 0.312
QRNG | 0.381
QMRG | 0.391

Variant | one-hybrid fitness for binding NBS DNA
QTRG | 0.496
QCNG | ≤ 0.2
QRRG | 0.483
QRDG | ≤ 0.2
AHGY | ≤ 0.2
VSQE | ≤ 0.2
EAKN | ≤ 0.2
LLTW | ≤ 0.2
AKGR | ≤ 0.2
QLFF | ≤ 0.2
YHKT | ≤ 0.2
GRAV | ≤ 0.2
LTWN | ≤ 0.2
RRFM | 0.266
RRFD | ≤ 0.2
RRFS | 0.666
RRFN | 0.23
RRAD | ≤ 0.2
RSFS | 0.252
RRFP | ≤ 0.2
RRAN | 0.282
RRAH | 0.406
RPFS | ≤ 0.2
RCFS | 0.411
RRFH | 0.389

Variant | one-hybrid fitness for binding NBS DNA
LARA | ≤ 0.2
ELER | ≤ 0.2
PWIR | ≤ 0.2
MRID | ≤ 0.2
CPAI | ≤ 0.2
RRAS | 0.655
RRAP | ≤ 0.2
RRAK | 0.254
RIHH | ≤ 0.2
RILR | 0.27
RIHP | ≤ 0.2
RIQR | 0.38
RISR | 0.386
RISN | ≤ 0.2
RIYR | 0.377
RIQD | ≤ 0.2
RISD | ≤ 0.2
RIHR | 0.477
RIPR | ≤ 0.2
RIQH | ≤ 0.2
PALM | ≤ 0.2
HPME | ≤ 0.2
PIEV | ≤ 0.2
KSHW | ≤ 0.2
VSAN | ≤ 0.2

Variant | one-hybrid fitness for binding NBS DNA
EYDR | ≤ 0.2
AMER | ≤ 0.2
ITVP | ≤ 0.2
GPTF | ≤ 0.2
TCYM | ≤ 0.2
RGSS | ≤ 0.2
WTNW | ≤ 0.2
HPYT | ≤ 0.2
GAIA | ≤ 0.2
RIWN | ≤ 0.2
RIRH | 0.333
RIGR | 0.441
RIWR | 0.367
RIGD | ≤ 0.2
RIRR | 0.638
RIIR | ≤ 0.2
RIWM | ≤ 0.2
RIGH | ≤ 0.2
ISCL | ≤ 0.2
YPMG | ≤ 0.2
GWYC | ≤ 0.2
RPAE | ≤ 0.2
HFNL | ≤ 0.2
RVAR | 0.396
RVYR | 0.359

Variant | one-hybrid fitness for binding NBS DNA
RVWR | 0.248
RVFR | 0.34
RVQH | ≤ 0.2
RVAH | ≤ 0.2
RVQS | 0.357
RVQR | 0.415
RVRR | 0.626
TANR | ≤ 0.2
ERVW | ≤ 0.2
TLWC | ≤ 0.2
KAYA | ≤ 0.2
QKKI | 0.337
QKKS | 0.662
QKKE | 0.283
QKHQ | ≤ 0.2
QKKH | 0.619
QKKP | 0.26
QKKQ | 0.384
QKKN | 0.42
QKVQ | 0.268
QKVH | ≤ 0.2
QKKD | 0.211
QKKG | 0.332
FAHG | ≤ 0.2
SLHE | ≤ 0.2

Variant | one-hybrid fitness for binding NBS DNA
RHIK | ≤ 0.2
GTLP | ≤ 0.2
PPRN | ≤ 0.2
SIAA | ≤ 0.2
YQPS | ≤ 0.2
KTAW | ≤ 0.2
CMYT | ≤ 0.2
DGST | ≤ 0.2
AMAP | ≤ 0.2
QKRG | 0.335
QKPS | ≤ 0.2
QKNS | 0.539
QKIS | 0.278
QKNP | ≤ 0.2
QKYN | ≤ 0.2
QKDS | 0.332
QKRN | 0.37
QKYS | 0.43
QKQD | ≤ 0.2
QKQS | 0.458
QKQP | ≤ 0.2
DCTY | ≤ 0.2
IHHC | ≤ 0.2
WGKE | ≤ 0.2
WAWT | ≤ 0.2

Variant | one-hybrid fitness for binding NBS DNA
MWRS | ≤ 0.2
MATS | ≤ 0.2
CSVV | ≤ 0.2
GFNG | ≤ 0.2
GKLD | ≤ 0.2
QKAS | 0.498
GKLS | ≤ 0.2
QKHS | 0.494
QKHD | ≤ 0.2
QKAP | ≤ 0.2
QKCS | 0.419
QKHH | 0.205
QKAN | ≤ 0.2
QKCH | ≤ 0.2
GKLH | 0.366
QKCN | ≤ 0.2
